A549 viability: counter-screen for Nrf2 inhibitors: cytotoxicity in A549 cells; AID 504648; Potency, µM (titrated, usually from 46 µM), for inactives: at the top dose activity change, negative = cytotoxicity, most hits filed as inhibitors; A549 ARE-Fluc cells, CellTiter-Fluor viability, 18-24 h; 0.16% of 390,000 active; note: % is set by controls: 0 for no effect and ±100 for the full control effect
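A549 ARE-Fluc cells in 5% FBS OPTI-MEM, 5000 cells/well, rested 2 h then exposed to compounds in concentration-response for 18-24 h at 37 °C. Viability by CellTiter-Fluor fluorescence (Ex 405/Em 525) after 30 min; luciferase luminescence (BugLite, 15 min, RT) read afterwards.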
Pin1 inhibitor: human Pin1 inhibition. Q13526. Pin1 FP peptide displacement, HiFluor488, 10 min. Potency, µM (titrated, usually from 115 µM), without a hit: top-dose activity, negative = inhibition, usual class: inhibitors. 0.009% of 390,000 active; active = well fitted inhibition curve with a large enough effect in the polarisation, with a control signal flat, not every such curve was filed as active; inconclusive = small, poorly fitted or top-dose-only effect, or effect the other way, or a change in a side signal; inactive = no such curve, though single readings can be large or run the other way; the % refers to the polarisation; note: % is set by controls: 0 for no effect and ±100 for the full control effect
Target sequence (Q13526 whole entry, looked up): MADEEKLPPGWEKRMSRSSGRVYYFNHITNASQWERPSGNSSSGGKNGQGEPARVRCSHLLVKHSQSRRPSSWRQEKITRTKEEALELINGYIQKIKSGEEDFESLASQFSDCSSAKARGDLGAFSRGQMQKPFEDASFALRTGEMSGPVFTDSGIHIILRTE
Nrf2 inh: inhibitors of Nrf2 signaling; 2.1% of 360,000 active; A549 ARE-Fluc reporter, luciferase luminescence, 18-24 h; Potency, µM (series often up to 46 µM), for the others: at the highest dose activity change, negative = inhibition, usual class: inhibitors; note: % is set by controls: 0 for no effect and ±100 for the full control effect; nearly all actives have a fitted effect of over 60% in size
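Quantitative HTS in A549 cells stably bearing an antioxidant response element-firefly luciferase construct. Inhibition of Nrf2-driven transcription was scored by luminescence after 18-24 h of compound exposure at 37 °C.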
Nrf2 activator: activators of Nrf2 (ARE) signaling; AREc32 ARE-luciferase reporter (MCF7-derived line), luminescence, 24 h; Potency, µM (top dose mostly 46.1 µM), for inactives: at the highest dose activation, most hits filed as activators; 0.31% of 410,000 active; note: % of control where 0% means no effect; nearly all actives have a fitted effect of over 65% in size
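ARE-driven firefly luciferase activity in AREc32 cells measured after a 24 hr compound exposure at 37 deg C, using Steady-Glo reagent and a 30 min room-temperature hold.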
* = called active by the depositor; ? = inconclusive; · = no result shown; [ ] = dose if it differs, or a comment. Shown are actives, neighbours in structure and some others; about 2.2% of the full set was active somewhere. Unless noted, calls come from the whole dose curve; as a rule, active = well fitted curve in the direction sought with a large enough effect; inconclusive = small, poorly fitted or top-dose-only effect, or another doubt; inactive = no such curve, though single readings can be large; an effect the other way counts as inactive or inconclusive. Potency is the fitted concentration of half-maximal effect.

SMILES	A549 viability	Pin1 inhibitor	Nrf2 inh	Nrf2 activator
COc1ccc(C(=O)O)cc1COc1ccc(NC(C)=O)cc1	-1%	0%	8%	·
Cc1cc(O)c(C(c2ccc(F)cc2)N2CCCCC2)c(=O)n1Cc1ccco1 (stereo not given)	2%	15%	·	0%
CC(C)(C)OC(=O)N1CCCC1C(=O)NC1COC2CC(n3cc(F)c(=O)[nH]c3=O)OC12 (stereo not given)	-2%	0%	19%	·
CN(C)c1ccc(/C=C2\SC(=O)N(CC(O)Cn3c4ccccc4c4ccccc43)C2=O)cc1 (stereo not given)	-2%	?	1%	-1%[9.22 µM]
O=C(COC(=O)c1cc([N+](=O)[O-])ccc1N1CCOCC1)Nc1ccc(Cl)cc1	?	0%	18µM*	0%
O=C(c1ccccc1Cl)n1nc(-c2cccnc2)nc1NCc1ccc(F)cc1	5%	8%	-8%	-2%
O=S(=O)(c1ccc2c(c1)OCCO2)N1CCN(S(=O)(=O)c2cccc[n+]2[O-])CC1	1%	2%	11%	·
N#CCCn1cc(CNCc2cccnc2)c(-c2ccccc2)n1	8%	0%	23%	·
CC(=O)c1cccc(NS(=O)(=O)c2ccc(N/C=C\C(=O)c3ccc(F)cc3)cc2)c1	?	10%	26µM*	5%
O=C(c1ccccc1)c1ccc2nc(-c3ccc(NC(=O)c4ccccc4Br)cc3)[nH]c2c1	-7%	?	?	0%
Cc1ccc(NC(=O)c2cc(CC(C)C)nc3ccccc23)cc1	4%	0%	5.8µM*	-2%
Cc1ccc(CNC(=O)C2CCN(c3nn4cc(-c5ccc(F)cc5)nc4s3)CC2)cc1	0%	-5%	?	1%
CC1CCN(S(=O)(=O)c2ccc3nc(Nc4cccc(F)c4)ccc3c2)CC1	?	?	21µM*	0%
Cc1sc2c(c1C)CN(C(C)(C)C)CN2C(=O)c1ccccc1	-1%	?	?	11µM*
FC(F)(F)c1cc(-c2cccs2)nc(-n2cc(Br)cn2)n1	-7%	0%	-29%	3.2µM*
O=C(c1ccc(CSc2nc3ccncc3n2Cc2cccc(F)c2)cc1)N1CCCCCC1	-18%	-7%	?	-1%
CCCC(C)C(=O)Nc1nc(C)c(-c2csc(Nc3ccc(Cl)cc3)n2)s1 (stereo not given)	-12%	29%	15µM*	4%
Cc1ccc(CSC(Nc2ccc(F)cc2)=C(C#N)C#N)cc1	?	3%	21µM*	26%
Oc1ccc(N=Nc2ccc3c(c2)OCCO3)c2ncccc12	?	1%	18µM*	11%
Cc1ccc(Cn2ncc3c(N4CCN(c5ccc(C)cc5)CC4)ncnc32)cc1	-8%	4%	?	0%
Cc1ccc(S(=O)(=O)Oc2ccc(/C=N/NC(=O)c3nn(C)cc3Cl)cc2)cc1	-11%	-6%	18µM*	1%
CCOc1ccc(N(C)S(=O)(=O)c2cc(-c3cc(C)no3)ccc2C)cc1	-12%	18%	18µM*	0%
CCCc1nc2ccccc2c(C(=O)OCC(=O)Nc2ccc(S(=O)(=O)N3CCOCC3)cc2)c1CC	?	21%	23µM*	0%
COc1ccc(NS(=O)(=O)c2cccc(NC(=O)CCC(=O)c3cccs3)c2)cc1	-11%	-5%	-3%	0%
O=C(CCS(=O)(=O)c1ccc(F)cc1)Nc1nc(-c2ccccn2)cs1	-3%	-3%	5%	?
SMILES	A549 viability	Pin1 inhibitor	Nrf2 inh	Nrf2 activator
COC(=O)Nc1ccc(S(=O)(=O)NC2CCS(=O)(=O)C2)cc1 (stereo not given)	1%	-6%	-5%	0%
CC(C)Cn1c(/C=C/c2ccco2)nc2ccccc21	2%	16%	12%	13µM*
O=C(Nc1ncnc2nc[nH]c12)c1ccccc1	5%	-5%	16%	·
Cc1ccc(-c2noc(CSc3nnc(-c4ccncc4)n3-c3ccc(C)cc3)n2)cc1	-15%	-2%	?	-1%
Cc1cc(C)n(-c2ccc(C(=O)Nc3cccnc3Cl)cc2)n1	-9%	-15%	?	0%
O=C(O)CC1(CC(=O)Nc2cc(C(F)(F)F)cc(C(F)(F)F)c2)CCCCC1	-6%	-2%	23µM*	3%
Cc1ccccc1C(=O)N1CCN(c2ccc(NC(=O)CSc3ccc(Cl)cc3)cc2)CC1	-28%	21%	21µM*	0%
CC(Oc1ccc(F)cc1)C(=O)Nc1nc(-c2ccccn2)cs1 (stereo not given)	?	0%	21µM*	9%
N#Cc1nc(-c2ccco2)oc1N1CCN(c2ccccc2)CC1	-3%	7%	?	1%
Cc1ccc(-n2ncc(C(=O)NC3CCCCC3)c2C2CCN(C(=O)OC(C)(C)C)CC2)cc1	7%	-2%	11%	-1%
O=c1cc(-c2ccccc2)nc2c(Cl)cc(Cl)cn12	·	·	·	4µM*
CCn1nc(C)cc1C(=O)OCC(=O)c1ccc(Cl)cc1	1%	-13%	18µM*	0%
O=C1CC(c2nnc(Cc3ccc(F)cc3Cl)o2)CN1c1ccccc1 (stereo not given)	4%	7%	-6%	-1%
CC(C)(C)c1ccc(Cn2c(Cc3ccccc3)nc3ccccc32)cc1	-11%	1%	23µM*	4%
CCCCOC(=O)c1cccc(NC(=O)/C=C/c2ccccc2Cl)c1	-1%	1%	21µM*	-2%
COC(=O)c1sc(NC(=O)c2cc(-c3ccccc3)nc3ccccc23)c(C#N)c1C	?	-3%	9.2µM*	5%
O=C(OCC1CCCO1)c1ccc2c(c1)N(Cc1ccccc1F)C(=O)c1ccccc1S2(=O)=O (stereo not given)	1%	17%	7%	0%
CN1c2ccccc2-c2nc(SCC(=O)Nc3ccccc3C(F)(F)F)ncc2S1(=O)=O	-12%	11%	-20%	7%
CCCCCCn1nc(C(=O)OCC(=O)c2c(N)n(C)c(=O)n(C)c2=O)c2ccccc2c1=O	-4%	5%	23µM*	-1%
COc1ccc2c(c1)CCc1c(C(=O)Nc3c(C)nn(Cc4ccccc4Cl)c3C)noc1-2	-5%	7%	-80%	1%
Nc1ccccc1N1C(=O)c2cccc3cccc(c23)C1=O	-2%	-2%	?	8.9µM*
CC(=O)c1c(C)[nH]c(C(=O)OCc2ccc(F)cc2Cl)c1C	-13%	7%	13µM*	6%
CC(=O)c1cccc(NS(=O)(=O)c2ccc(N/C=C/C(=O)c3ccc(F)cc3)cc2)c1	?	-3%	?	2%
Cc1ccc(C)c(N2CCN(C(=O)C3CCN(S(=O)(=O)c4c(C)noc4C)CC3)CC2)c1	1%	4%	?	2%
CCOc1ccc(CNC(=O)c2cnc3sc(N4CCOCC4)nn3c2=O)cc1OC	14%	-3%	?	0%
Clc1ccc2[nH]cc(-c3nnnn3-c3ccc4ccccc4c3)c2c1	-27%	19%	18µM*	0%
CC1(C)CC(=O)c2sc(NC(=O)c3cccs3)nc2C1	-19%	6%	15µM*	0%
CCCCCCCCCn1c2c(c(=N)c3c1CCC3)CCC2	1%	-2%	?	-4%
CCOC(=O)N1C(C)CN(/[N+]([O-])=N/Oc2ccc([N+](=O)[O-])cc2[N+](=O)[O-])CC1C (stereo not given)	-20%	-2%	-15%	·

Source: PubChem (National Center for Advancing Translational Sciences (NCATS))
